From PubChem BioAssay (NCI)
This is part of a sample that, as a whole, favours compounds with a hit. Of some 79,000 tested, about 15% had one in any assay. The source made the active and inactive calls. Rule as the data show it: active = growth inhibition above about 70%; inactive = the rest.

Key:
[1] = NCI Yeast Anticancer Drug Screen. Data for the rad18 strain (AID 177); details: S. cerevisiae rad18 mutant growth inhibition, active compounds read high
Procedure, shortened: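 Test articles were incubated with altered yeast defective in DNA damage repair. Results are given as inhibition of growth versus vehicle.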

[2] = NCI Yeast Anticancer Drug Screen. Data for the wt1 strain (AID 149);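 also: 0% = growth of vehicle-treated wt1 cultures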; details: S. cerevisiae wt1 strain (SPY 50644) growth inhibition, active compounds read high
Procedure, shortened: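 wt1 strain grown with compound or vehicle; inhibition taken from the growth difference.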

[3] = NCI Yeast Anticancer Drug Screen. Data for the rad50EPP+ strain (AID 151);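 also: 0% = growth of vehicle-treated control cultures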; details: S. cerevisiae rad50 mutant strain, active compounds read high
Procedure, shortened: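 In this screen, rad50EPP+ yeast were exposed to compounds. Growth inhibition was scored against vehicle-treated controls.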

[4] = NCI Yeast Anticancer Drug Screen. Data for the rad50 strain (AID 155);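 also: 0% = growth of vehicle-only cultures of the same strain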; details: S. cerevisiae rad50 strain growth inhibition, active compounds read high
Procedure, shortened: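 DNA repair mutant yeast, compound exposure, growth read-out; inhibition is taken relative to vehicle.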

[5] = NCI Yeast Anticancer Drug Screen. Data for the mec2-1 strain (AID 157); details: S. cerevisiae mec2-1 strain, active compounds read high
Procedure, shortened: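 Vehicle-treated cultures served as reference for growth inhibition of compound-exposed mec2-1 yeast.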

[6] = NCI Yeast Anticancer Drug Screen. Data for the sgs1 mgt1 strain (AID 161);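 also: 0% = growth of cultures given vehicle only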; details: S. cerevisiae sgs1 mgt1 strain, active compounds read high
Procedure, shortened: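 Test agents were incubated with a DNA-repair-mutant yeast strain. Growth was then read and compared against vehicle-treated controls.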

[7] = NCI Yeast Anticancer Drug Screen. Data for the CLN2oe strain (AID 163);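 also: 0% = growth of vehicle-only control cultures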; details: S. cerevisiae CLN2oe strain, active compounds read high
Procedure, shortened: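 Inhibition relative to vehicle-treated yeast is reported. Cells: strain with genetic alteration in cell-cycle control, grown with compound.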

[8] = NCI Yeast Anticancer Drug Screen. Data for the cln2 rad14 strain (AID 165);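 also: 0% = growth equal to vehicle treated cultures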; details: S. cerevisiae cln2 rad14 strain, active compounds read high
Procedure, shortened: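 Each compound was tested on cln2 rad14 yeast. Inhibition of growth was calculated against vehicle-exposed controls.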

[9] = NCI Yeast Anticancer Drug Screen. Data for the bub3 strain (AID 167); details: S. cerevisiae bub3 mutant strain, active compounds read high
Procedure, shortened: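 In this screen, a yeast mutant lacking normal mitotic checkpoint function is challenged with compound. Relative growth versus vehicle gives the inhibition value.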

[10] = NCI Yeast Anticancer Drug Screen. Data for the sgs1 strain (AID 173);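 also: 0% = growth of vehicle-only control cultures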; details: S. cerevisiae sgs1 mutant, active compounds read high
Procedure, shortened: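 Screen format: yeast with repair or checkpoint alterations, compound exposure, growth read relative to vehicle.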

[11] = NCI Yeast Anticancer Drug Screen. Data for the mlh1 rad18 strain (AID 175); details: S. cerevisiae mlh1 rad18 strain growth inhibition, active compounds read high
Procedure, shortened: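 Vehicle-treated cultures served as the reference for growth inhibition in a yeast strain carrying DNA damage repair alterations exposed to each compound.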

[12] = NCI Yeast Anticancer Drug Screen. Data for the rad52 strain (AID 147);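 also: 0% = growth of vehicle-treated control cultures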; details: S. cerevisiae rad52 mutant growth inhibition, active compounds read high
Procedure, shortened: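 Vehicle-treated cultures served as the reference for growth inhibition of compound-exposed yeast bearing a DNA repair mutation.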

[13] = NCI Yeast Anticancer Drug Screen. Data for the rad14 strain (AID 159);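 also: 0% = growth of vehicle-treated control cultures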; details: S. cerevisiae rad14 strain growth inhibition, active compounds read high
Procedure, shortened: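 DNA repair-defective yeast, compound-exposed; % growth inhibition derived by comparison with vehicle-treated controls.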

[14] = NCI Yeast Anticancer Drug Screen. Data for the mlh1 strain (AID 171);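 also: 0% = growth of vehicle-treated control cultures of the same strain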; details: S. cerevisiae mlh1 strain growth inhibition, active compounds read high
Procedure, shortened: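 Vehicle-normalised growth inhibition of a repair- or checkpoint-altered yeast strain following compound treatment.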

[15] = at 5.0 µM (retest, dose inferred, filed as 0.5)
[16] = at 50.0 µM (retest, dose inferred, filed as 5.0)

Measured: growth inhibition

O=c1[nH]cc(/C=N\Nc2ccccc2)c(=O)[nH]1
inactive: [1]; at 1.2 µM 5% | [1]; at 3.7 µM 28%
active: [1]; at 11.0 µM 73% | [1]; at 33.0 µM 88% | [1]; at 100.0 µM 89%

O=C1C=CC(=O)N1c1ccc2c(c1)OCO2
inactive: [2]; at 1.2 µM 9% | [3]; at 1.2 µM 9% | [4]; at 1.2 µM 12% | [5]; at 1.2 µM -3% | [5]; [15] 12% | [6]; [15] 8% | [7]; at 1.2 µM -9% | [7]; at 3.7 µM 40% | [8]; [15] -4% | [9]; at 1.2 µM 2% | [9]; [15] 25% | [10]; at 1.2 µM 15% | [11]; [15] -39% | [1]; at 1.2 µM -6% | [1]; at 3.7 µM 58%
active: [2]; at 3.7 µM 96% | [2]; at 11.0 µM 100% | [2]; at 33.0 µM 100% | [2]; at 100.0 µM 100% | [3]; at 3.7 µM 80% | [3]; at 11.0 µM 99% | [3]; at 33.0 µM 99% | [3]; at 100.0 µM 99% | [4]; at 3.7 µM 86% | [4]; [15] 84% | [4]; at 11.0 µM 99% | [4]; at 33.0 µM 99% | [4]; [16] 97% | [4]; at 50.0 µM 99% | [4]; at 100.0 µM 99% | [5]; at 3.7 µM 76% | [5]; at 11.0 µM 100% | [5]; at 33.0 µM 100% | [5]; [16] 99% | [5]; at 50.0 µM 98.5% | [5]; at 100.0 µM 99% | [6]; [16] 98% | [6]; at 50.0 µM 99.2% | [7]; at 11.0 µM 100% | [7]; at 33.0 µM 100% | [7]; at 100.0 µM 99% | [8]; [16] 98% | [8]; at 50.0 µM 99% | [9]; at 3.7 µM 90% | [9]; at 11.0 µM 100% | [9]; at 33.0 µM 99% | [9]; [16] 98% | [9]; at 50.0 µM 99.2% | [9]; at 100.0 µM 99% | [10]; at 3.7 µM 85% | [10]; at 11.0 µM 100% | [10]; at 33.0 µM 100% | [10]; at 100.0 µM 100% | [11]; [16] 97% | [11]; at 50.0 µM 99.2% | [1]; at 11.0 µM 100% | [1]; at 33.0 µM 100% | [1]; at 100.0 µM 99%

COc1ccc(/C=C2\SC(=S)N(C=C3C(=O)NC(=S)NC3=O)C2=O)cc1OC
active: [12]; at 33.0 µM 83% | [12]; at 100.0 µM 89% | [4]; at 33.0 µM 80% | [4]; at 100.0 µM 88% | [5]; at 33.0 µM 91% | [5]; [16] 75% | [5]; at 50.0 µM 77.8% | [5]; at 100.0 µM 93% | [13]; at 33.0 µM 85% | [13]; at 100.0 µM 92% | [6]; [16] 76% | [6]; at 50.0 µM 85.8% | [7]; at 33.0 µM 85% | [7]; at 100.0 µM 90% | [14]; at 33.0 µM 89% | [14]; at 100.0 µM 89% | [10]; at 33.0 µM 94% | [10]; at 100.0 µM 93% | [1]; at 33.0 µM 82% | [1]; at 100.0 µM 89%
inactive: [12]; at 1.2 µM 12% | [12]; at 3.7 µM 15% | [12]; at 11.0 µM 47% | [3]; at 1.2 µM 0% | [3]; at 3.7 µM 7% | [3]; at 11.0 µM 37% | [3]; at 33.0 µM 56% | [3]; at 100.0 µM 59% | [4]; at 1.2 µM 3% | [4]; at 3.7 µM 3% | [4]; [15] -2% | [4]; at 11.0 µM 37% | [4]; [16] 65% | [4]; at 50.0 µM 49.8% | [5]; at 1.2 µM 10% | [5]; at 3.7 µM 14% | [5]; [15] -16% | [5]; at 11.0 µM 58% | [13]; at 1.2 µM 6% | [13]; at 3.7 µM 15% | [13]; at 11.0 µM 52% | [6]; [15] -6% | [7]; at 1.2 µM -11% | [7]; at 3.7 µM -1% | [7]; at 11.0 µM 39% | [8]; [15] -25% | [8]; [16] 33% | [8]; at 50.0 µM 37.6% | [9]; at 1.2 µM 6% | [9]; at 3.7 µM 8% | [9]; [15] 3% | [9]; at 11.0 µM 33% | [9]; at 33.0 µM 60% | [9]; [16] -1% | [9]; at 50.0 µM 44.3% | [9]; at 100.0 µM 59% | [14]; at 1.2 µM 0% | [14]; at 3.7 µM 10% | [14]; at 11.0 µM 51% | [10]; at 1.2 µM 11% | [10]; at 3.7 µM 29% | [10]; at 11.0 µM 61% | [11]; [15] 7% | [11]; [16] 69% | [11]; at 50.0 µM 68.3% | [1]; at 1.2 µM 16% | [1]; at 3.7 µM 34% | [1]; at 11.0 µM 60%
